An excerpt weighted towards active compounds, which were near 10% of everything screened.
CCT modulator: High-Throughput Screening for Modulators of Cytosolic Chaperonin Activity | purified chaperonin ATPase assay, HTRF ADP detection, 30 min | activity change, % (concentration not given with the values), hits read low | actives 0.3% (n = 360,000) | AID 651819, 2012; in the data active = activity change below about -30%
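Enzyme 40 or 20 nM (batch-dependent) in Tris pH 7.4/KCl/MgCl2/DTT; cpd 76 uM single point; ATP 10 uM; 30 min 37 °C; Transcreener ADP HTRF detection, 30 min RT; ratio 665/615.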
PLK1 PBD inh: qHTS for Inhibitors of PLK1-PDB (polo-like kinase 1 - polo-box domain): Primary Screen | Serine/threonine-protein kinase PLK1 (Homo sapiens), P53350 | Plk1 PBD binding of FITC phosphopeptide, fluorescence polarization | Potency, µM, without a hit: max response, negative = inhibition, most hits filed as inhibitors | actives 2.8% (n = 360,000) | AID 720504, 2013; note: potency is the fitted concentration of half-maximal effect; series mostly up to about 57 µM; nearly all actives have a fitted effect of over 65% in size
Target sequence (P53350 whole entry, looked up, the tested form may be a part): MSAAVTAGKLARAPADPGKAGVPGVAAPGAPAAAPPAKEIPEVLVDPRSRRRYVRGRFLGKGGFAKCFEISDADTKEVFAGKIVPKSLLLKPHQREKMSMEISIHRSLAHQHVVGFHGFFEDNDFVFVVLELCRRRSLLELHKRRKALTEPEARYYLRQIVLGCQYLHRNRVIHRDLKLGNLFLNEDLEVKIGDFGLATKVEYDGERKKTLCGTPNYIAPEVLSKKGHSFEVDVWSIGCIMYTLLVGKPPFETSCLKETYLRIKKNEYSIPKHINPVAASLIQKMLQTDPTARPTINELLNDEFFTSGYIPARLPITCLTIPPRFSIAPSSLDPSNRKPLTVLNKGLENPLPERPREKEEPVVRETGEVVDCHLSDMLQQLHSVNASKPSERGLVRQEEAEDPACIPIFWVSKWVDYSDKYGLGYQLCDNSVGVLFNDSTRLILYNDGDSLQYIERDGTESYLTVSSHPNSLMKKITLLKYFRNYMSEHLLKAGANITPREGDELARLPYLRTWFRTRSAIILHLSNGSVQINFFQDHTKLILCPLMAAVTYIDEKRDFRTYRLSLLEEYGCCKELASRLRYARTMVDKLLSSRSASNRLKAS
Sfp inh: qHTS Assay for Inhibitors of Bacillus subtilis Sfp phosphopantetheinyl transferase (PPTase). actives 3.5% (n = 310,000). 4'-phosphopantetheinyl transferase ffp (Bacillus subtilis), Q9F4F7. Potency, µM, without a hit: largest response in the series, negative = inhibition, hits mostly inhibitors. Biochemical Sfp PPTase activity, qHTS;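 note: the enzyme is Sfp with the accession as filed and its product quenches rhodamine fluorescence; potency is the fitted concentration of half-maximal effect; 0% = enzyme reaction without inhibitor and -100% = no enzyme wells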
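Sfp 15 nM + cpd, 15 min RT; start w/ rhodamine-CoA 5 uM, BHQ-2-YbbR 12.5 uM (final); 50 mM Hepes pH 7.6, 10 mM MgCl2, 0.01% NP-40, 0.01% BSA; read 525/598 nm at 0 and 30 min.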
VDR inh: Inhibitors of the vitamin D receptor (VDR): qHTS; Vitamin D3 receptor (Homo sapiens), P11473; VDR-SRC2-3 peptide fluorescence polarization, 2 h; Potency, µM, inactives show max response, negative = inhibition, hits mostly inhibitors; actives 0.93% (n = 400,000); AID 504847, 2011; note: potency is the fitted concentration of half-maximal effect
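Measured by FP: displacement of SRC2-3 coactivator peptide from VDR by library compounds, following a two-hour ambient incubation.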
G9a inh: qHTS Assay for Inhibitors of Histone Lysine Methyltransferase G9a | Histone-lysine N-methyltransferase EHMT2 (Homo sapiens), Q96KQ7 | G9a H3K9 monomethylation, AlphaScreen, 2 h | Potency, µM (top dose mostly 102 µM), for the others: at the top dose activity, negative = inhibition, hits mostly inhibitors | actives 8.8% (n = 350,000) | AID 504332, 2011; note: potency is the fitted concentration of half-maximal effect; nearly all actives have a fitted effect of over 75% in size
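Enzyme 20 nM + cpd, 15 min RT; add b-H3K9 pep 500 nM / SAM 20 uM; 2 h RT; anti-H3K9me1 Ab 0.5 ug/mL + SA donor / anti-rabbit acceptor beads 20 ug/mL each, 10 min; AlphaScreen read.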
Mm-Cpn inhibitor: Inhibitors of TCP-1 ring complex (TRiC) of Methanococcus maripaludis (MmCpn): qHTS | Chaperonin Mm-Cpn (Methanococcus maripaludis) | purified Mm-Cpn ATPase, ADP Transcreener TR-FRET | Potency, µM (doses to about 76.9 µM), for the others: at the top dose activity, negative = inhibition, hits mostly inhibitors | actives 0.031% (n = 330,000) | AID 504842, 2011; note: potency is the fitted concentration of half-maximal effect; nearly all actives have a fitted effect of over 80% in size
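Compound-treated chaperonin, 25 nM final, turns over 10 uM ATP at 37°C for 30 min following a 10 min preincubation; ADP generated competes with ADP-d2 for Eu-cryptate antibody, lowering FRET.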
The depositor's hits bear a star; u = inconclusive; x = no result given; [ ] = remark or other dose. Unless noted, calls come from the whole dose curve; as a rule, active = well fitted curve in the direction sought with a large enough effect; inconclusive = small, poorly fitted or top-dose-only effect, or another doubt; inactive = no such curve, though single readings can be large; an effect the other way counts as inactive or inconclusive. Unless noted, % is set by controls: 0 for no effect and ±100 for the full control effect.

SMILES | CCT modulator | PLK1 PBD inh | Sfp inh | VDR inh | G9a inh | Mm-Cpn inhibitor
O=C(O)c1cccc(S(=O)(=O)Nc2cccc3ccccc23)c1 | -0.2 | -3.4% | 2.8% | -14.2% | 39.8µM* | -2.3%
O=C(CN1CCOCC1)Nc1ccc(Cl)c(Cl)c1 | 0.7 | -7.5% | -13.8% | 1.3% | 8.91µM* | 1.4%
Cc1ccc(C(=O)OCC(=O)Nc2ccc(C(N)=O)cc2)s1 | -6.1 | -2.5% | x | -17.8% | 3.8%[12.7 µM] | -0.5%
Cc1cccc(-c2nsc(SCC(=O)Nc3nccs3)n2)c1 | -1.3 | 18.9µM* | 50.1µM* | -29.2% | 10µM* | 2.0%
Cc1ccc(Cn2ccc(NC(=O)c3cc(-c4ccc(Cl)c(Cl)c4)on3)n2)cc1 | x | x | x | -4.3% | 3.5%[59 µM] | x
CCn1nnc(NC(=O)CSc2ccc(Cl)cc2)n1 | -2.0 | 26.7µM* | 0.5% | -4.1% | 70.8µM* | u
CCOC(=O)C1CCN(S(=O)(=O)c2cc(Br)cc3c2N(C(=O)CC)CC3)CC1 | x | x | x | 4.2% | 9.1%[59 µM] | x
Cc1ccc(NC(=S)Nc2cc(C(=O)O)ccc2N2CC3CC(C2)c2cccc(=O)n2C3)cc1C (stereo not drawn) | -4.0 | -29.2% | 56.2µM* | 12.0% | 39.8µM* | 1.0%
Cc1cccc(N2CCN(C(=O)c3cn(C)c(=O)c4c3c3ccccc3n4C)CC2)c1C | 1.9 | -7.8% | -26.0% | 14.7% | 50.1µM* | 0.9%
CC(C)C(NS(=O)(=O)c1ccc2c(c1)oc(=O)n2C)C(=O)NCCc1ccc(Cl)cc1 (stereo not drawn) | x | x | x | -0.4% | 7.5%[59 µM] | x
Cc1ccc(NC(=O)Cn2ccn(Cc3ccc(Cl)cc3)c(=O)c2=O)cc1C | x | x | x | 9.7% | 3.6%[59 µM] | x
Cc1ccc(OC(=O)c2cccc(C(=O)Oc3ccc(C)cn3)n2)nc1 | x | x | 50.1µM* | x | u | -0.3%
CC(=O)C1=C(C)NC(SCc2cccc3ccccc23)=C(C#N)C1c1ccco1 (stereo not drawn) | -0.2 | -7.1% | 50.1µM* | -20.1% | 31.6µM* | u
Cc1ccc(-n2nc(C)c3c2NC2=C(C(=O)CC(C)(C)C2)C3c2ccccc2OCC(=O)O)cc1 (stereo not drawn) | -0.5 | 26.7µM* | 1.3% | -27.4% | u | 2.0%
C/C(=C\C(=O)c1cccnc1)Nc1ccc(C(=O)O)cc1 | -1.1 | 1.3% | 1.3% | 7.2% | 2.24µM* | 0.1%
CCN(CC)C(=S)NC(=O)c1cccnc1 | -0.2 | -18.4% | 50.1µM* | -1.7% | x | 1.1%
CCN(CC)S(=O)(=O)c1ccc2c(c1)N(CC(=O)NCCCN1CCN(c3ccc(OC)cc3)CC1)C(=O)CO2 | x | x | x | 4.6% | u | x
Cc1ccc(NC(=O)CSC2=C(C#N)C(c3ccco3)CC(=O)N2)cc1 (stereo not drawn) | -0.8 | -7.2% | -8.5% | -14.5% | -15.1% | -1.1%
CNc1ncnc2c1ncn2[C@@H]1O[C@H](CO)[C@H](O)[C@H]1O | x | x | x | x | 17.9%[12.7 µM] | x
CCOC(=O)Cn1cc(/C=N/N2C(=O)C3C4C=CC(C4)C3C2=O)c2ccccc21 (stereo not drawn) | -1.6 | 15µM* | 0.4% | u | x | -1.7%
N#C/C(=C/c1ccc(-c2ccccc2[N+](=O)[O-])o1)C(N)=O | 1.3 | 2.4% | 2.0% | -9.9% | -39.3% | 0.9%
CCOc1ccc(S(=O)(=O)Nc2cc3c(C(=O)OCc4ccccc4)c(C)oc3c3ccccc23)cc1 | x | x | x | -21.0% | u | x
O=C(Nc1ccc(NC(=O)c2cccs2)cc1Cl)c1ccco1 | -1.9 | -9.9% | 6.3% | 4.4% | -43.6% | 1.2%
CC(C)(C)c1ccc(N2C[C@@H](COc3ccc(C(=O)O)cc3)CC2=O)cc1 | x | x | 23.2% | 0.5% | x | x
CCOC(=O)c1c(/N=C/N(C)C)sc(/C=N/Nc2ccccc2)c1-c1ccccc1 | 0.5 | 23.8µM* | 1.5% | -19.7% | u | -11.2%

Bioassay records deposited in PubChem by National Center for Advancing Translational Sciences (NCATS).
